Test results taken from PubChem BioAssay AID1851 (National Center for Advancing Translational Sciences (NCATS), 2009).
Hit rate of the full screen: of about 16,000 compounds, about 2,600 (16%) were called active. About 20% were inconclusive and are not listed. The list is a sample of the results. A number with no mark means an inactive call. Calls follow the shape of the dose curve; as a rule, active = well fitted curve in the direction sought with a large enough effect; inconclusive = small, poorly fitted or top-dose-only effect, or effect the other way; inactive = no such curve, though single readings can be large or run the other way.

biological target: Cytochrome P450 2D6 (Homo sapiens) (UniProt P10635); assay: Cytochrome panel assay with activity outcomes; conditions: recombinant CYP, pro-luciferin dealkylation, luminescence, p450-cyp2d6; series mostly up to 57.1 µM; activity, negative = inhibition: at the top concentration
Sequence (P10635 whole entry, looked up): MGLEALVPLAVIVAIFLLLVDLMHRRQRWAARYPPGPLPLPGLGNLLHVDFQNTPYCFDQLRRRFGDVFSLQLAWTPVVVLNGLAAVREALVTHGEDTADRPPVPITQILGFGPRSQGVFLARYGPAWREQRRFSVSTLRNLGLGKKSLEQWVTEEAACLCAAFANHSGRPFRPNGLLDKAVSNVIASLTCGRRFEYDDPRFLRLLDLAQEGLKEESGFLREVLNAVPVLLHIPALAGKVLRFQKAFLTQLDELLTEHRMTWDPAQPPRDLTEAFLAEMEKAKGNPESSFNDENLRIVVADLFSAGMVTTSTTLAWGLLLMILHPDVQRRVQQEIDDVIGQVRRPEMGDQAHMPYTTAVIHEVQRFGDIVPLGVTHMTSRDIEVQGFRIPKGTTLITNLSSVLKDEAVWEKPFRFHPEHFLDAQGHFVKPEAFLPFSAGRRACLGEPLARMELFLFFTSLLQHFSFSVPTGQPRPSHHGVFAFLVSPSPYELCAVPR
% is scaled to controls: 0 for no effect and ±100 for the full control effect.

Row | Structure (SMILES) | activity, negative = inhibition | AC50
1 | Cc1ccccc1-c1cncnc1N1CCN(C)CC1 | – | 12.6 µM (active)
2 | CC(=O)N1CCN(c2ccc(NC(=O)c3ccc(C)cc3)cc2)CC1 | 28.5% | –
3 | COC(=O)c1nn(-c2cccc(C(F)(F)F)c2)c(=O)cc1Sc1ccccn1 | 7.99% | –
4 | CCN1CCCC1CNC(=O)CCNC(=O)c1cc(OC)c(OC)c(OC)c1 (stereo unspecified) | 12.3% | –
5 | COc1ccc(C[C@@H]2c3cc(OC)c(OC)cc3CC[N@+]2(C)CCC(=O)OCCCCCOC(=O)CC[N@@+]2(C)CCc3cc(OC)c(OC)cc3[C@H]2Cc2ccc(OC)c(OC)c2)cc1OC | -15.6% [at 25.6 µM] | –
6 | c1ccc2c(N3CCOCC3)nc(-c3ccoc3)nc2c1 | -8.74% | –
7 | COc1ccc(CNC(=O)c2cnc(C)cn2)cc1 | 5.7% | –
8 | C[C@@H](C(=O)Nc1ccc2ccccc2c1)[C@@H]1C[C@@]1(C)[C@@H](NC(=O)c1ccncc1Cl)c1ccccc1 | – | 12.6 µM (active)
9 | CN(C)Cc1ccccc1-c1nc(N(C)Cc2ccco2)c2ccccc2n1 | – | 0.794 µM (active)
10 | COC(=O)[C@@]1(Cc2ccc(OC)cc2)[C@H]2c3cc(C(=O)N4CCCC4)n(CCCNc4ncc(C(F)(F)F)cc4Cl)c3C[C@H]2CN1C(=O)c1ccccc1 | -12.2% | –
11 | CCOc1ccc(-c2c[n+](=O)c3c(n2[O-])CCCC3)c(OCC)c1 | -13.5% | –
12 | Cc1c(C(=O)Nc2ccc(OCc3ccccc3)cc2)cccc1[N+](=O)[O-] | -5.06% | –
13 | C#CCCCO/N=C1/C[C@@H](O)[C@@H](O)[C@@H]2[C@@H]3C(=O)N(C4CCCCC4)C(=O)[C@H]3CC[C@H]12 | 18.1% [at 11.4 µM] | –
14 | COc1ccc(CNc2nc(-c3ccccc3CN(C)C)nc3ccccc23)c(OC)c1 | – | 10 µM (active)
15 | Cn1c(=O)c(-c2ccc(Cl)cc2)nc2cnc(N3CCOCC3)nc21 | 0.0181% | –
16 | O=C(Cn1cccc1)NC1CCCCCC1 | 5.48% | –
17 | Cc1ccc(C(CC(=O)c2ccco2)SCCO)cc1 (stereo unspecified) | -20.1% | –
18 | CSc1ccc2nnc(-c3cccc(F)c3)n2n1 | -6.36% | –
19 | O=C(CN1C(=O)c2ccccc2C1=O)NC1(C(=O)O)CCCC1 | 2.83% [at 11.4 µM] | –
20 | Cn1c(=O)c2c(nc(N3CCN(c4ccccn4)CC3)n2Cc2ccccc2Cl)n(C)c1=O | 2.07% | –
21 | O=C(CSc1ncccn1)Nc1ccc(S(=O)(=O)N2CCCCC2)cc1 | 6.83% | –
22 | C=CCn1c(Cc2ccc(OC)cc2)nnc1SCC(=O)c1cccc([N+](=O)[O-])c1 | -4.53% | –
23 | C[C@@H]1O[C@@H](n2cc(F)c(=O)[nH]c2=O)[C@H](O)[C@@H]1O | 2.47% | –

Row | Structure (SMILES) | activity, negative = inhibition | AC50
24 | COc1ccc(C2(C(=O)N3CCOCC3)CCCC2)cc1 | -19% | –
25 | COc1ccc2[nH]c3c(NCCCN4CCCC4=O)ncnc3c2c1 | -9.24% | –
26 | CCN1C(=O)[C@H]2[C@H]3[C@H](O)[C@H](O)C/C(=N/OCC(C)C)[C@@H]3CC[C@@H]2C1=O | 8.5% [at 11.4 µM] | –
27 | COCC(=O)N1CCC2(CCN(Cc3ccccc3OC)CC2)CC1 | – | 15.8 µM (active)
28 | CC(C)OC(=O)C(C)(C)Oc1ccc(C(=O)c2ccc(Cl)cc2)cc1 | -6.74% [at 25.6 µM] | –
29 | O=C(O)c1cc2ccccc2c(Cc2cc3ccccc3c(C(=O)O)c2O)c1O (tested in a mixture with another compound) | -5.53% [at 25.6 µM] | –
30 | Cc1ccc(C)c(NC(=O)C2CC(O)CN2C(=O)OC(C)(C)C)c1 (stereo unspecified) | 4.88% | –
31 | COc1ccc(-c2nnc3n2N=C(C)CS3)cc1 | 14.1% | –
32 | Cc1cnc(CNc2nc(-c3cccnc3)nc3ccccc23)cn1 | -9.02% | –
33 | CC(=O)OCC(=O)[C@@]1(O)[C@H](C)C[C@@H]2[C@H]3CCC4=CC(=O)C=C[C@]4(C)[C@]3(F)[C@@H](O)C[C@@]21C | 5.29% [at 25.6 µM] | –
34 | O=C(Nc1ccc2oc(-c3ccccc3F)nc2c1)c1ccc2c(c1)OCCO2 | -24.9% | –
35 | O=C(Nc1nnc(C2CC2)s1)c1ccc(S(=O)(=O)c2ccccc2)cc1 | -9.23% | –
36 | CCN(CC)S(=O)(=O)c1cc(C(=O)OC)ccc1Cl | -5.66% | –
37 | CC(C)CC(=O)Nc1sc2c(c1C#N)CC(C)(C)NC2(C)C | – | 7.94 µM (active)
38 | COc1nc(OCCNC(C)=O)nc(N(C)C)n1 | 6.28% | –
39 | COC(=O)c1sc2ccccc2c1-n1cccc1C(=O)C(=O)Nc1ccc(Cl)cc1 | 33.3% | –
40 | CC(C)NC(=O)N1CCCC2(CCN(C(=O)c3cccn3C)CC2)C1 | -1.09% | –
41 | O=P(O)(O)O[C@@H]1O[C@H](CO)[C@@H](O)[C@H](O)[C@@H]1O | 9.85% [at 11.4 µM] | –
42 | COc1ccc(Cl)cc1N=Nc1ncc[nH]1 | – | 2.51 µM (active)
43 | C[C@H](C[C@H](N)C(=O)O)C(=O)O | 12.6% | –
44 | COc1c(N2CCN(C(=S)Nc3ccc(F)cc3)C(C)C2)c(F)cc2c(=O)c(C(=O)O)cn(C3CC3)c12 (stereo unspecified) | -2.42% | –
45 | O=C(c1ccc(C(F)(F)F)cc1)c1c[nH]c(C(=O)NCCCn2ccnc2)c1 | – | 2.51 µM (active)
46 | Cc1cccn2c(=O)c(/C=N/O)c(N3CCCC3)nc12 | – | inactive
